# Compound activity deposited in PubChem BioAssay by National Center for Advancing Translational Sciences (NCATS).
# TDP1 cell noCPT: qHTS for Inhibitors of human tyrosyl-DNA phosphodiesterase 1 (TDP1): qHTS in cells in absence of CPT | DT40 Tdp1-/- hTDP1 cells, no CPT, ATP luminescence, 48 h | Potency, µM (highest dose often 46.2 µM), for inactives: at the top dose activity change, negative = growth inhibition, usual class: inhibitors | 15% of 420,000 active | AID 686978, 2013; note: potency is the fitted concentration of half-maximal effect; nearly all actives have a fitted effect of over 55% in size
#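 Compound effects on proliferation are scored in DT40 Tdp1-/-;hTDP1 cells in the absence of CPT. ATP levels (CellTiter-Glo luminescence) are recorded after a ≥48 hr, 37 °C incubation.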
# TDP1 cell CPT: growth inhibition of DT40 Tdp1-/-;hTDP1 cells with camptothecin (screen for TDP1 inhibitors); chicken DT40 Tdp1-/-;hTDP1 cells + 20 nM CPT, ATP luminescence, 48 h; Potency, µM (top dose mostly 46.2 µM), inactives show at the highest dose activity change, negative = growth inhibition, most hits filed as inhibitors; 12% of 420,000 active; note: potency is the fitted concentration of half-maximal effect; nearly all actives have a fitted effect of over 55% in size
#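 Chicken DT40 Tdp1-/- cells complemented with human TDP1, 400 cells/well, exposed to compounds plus 20 nM camptothecin for at least 48 h at 37 C; viability read as ATP content by CellTiter-Glo luminescence.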
# HT1080-NT tox: kills 2HG-producing HT-1080-NT fibrosarcoma cells | HT-1080-NT fibrosarcoma viability, CellTiter-Glo ATP luminescence, 48 h | Potency, µM (titrated, usually from 46.1 µM), without a hit: top-dose activity, negative = less viability, usual class: cytotoxic | 1.6% of 360,000 active;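 note: NT is the 2HG producing partner of a matched IDH1 knockdown line; potency is the fitted concentration of half-maximal effect; 0% = DMSO-treated cells and -100% = media-only wells without cells; nearly all actives have a fitted effect of over 55% in size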
#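 Compounds were tested in concentration-response format on HT-1080-NT cells for 48 hours at 37 degrees C. Cell viability came from CellTiter-Glo luminescence; curves were classified by r2, response magnitude and activity.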
# HT1080 IDH1KD tx: HT-1080 IDH1 knockdown cell toxicity (counter line) | Potency, µM (series often up to 46.1 µM), inactives show at the top dose activity, negative = toxicity, actives largely listed as cytotoxic | HT-1080 IDH1 knockdown viability, ATP luminescence, 48 h | 2% of 360,000 active;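 note: potency is the fitted concentration of half-maximal effect; 0% = DMSO wells and -100% = cell-free medium wells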
#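 Cytotoxicity counter-line: IDH1KD HT-1080, 48 h, CellTiter-Glo. Curves classed by r2, magnitude and activity.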
# IL1B secr inh: inflammasome signaling inhibition, IL-1 beta readout; AID 743279; THP-1 LPS/ATP IL-1B secretion, AlphaLISA, 16 h; hits give low values; 4.7% of 360,000 active; activity change, % at 57.5 µM; in the data active = activity change below about -50%; inconclusive = mostly about -30% to -49%
#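 Secreted IL-1B measured by AlphaLISA bead assay after 16 h compound exposure of THP-1 cells; compounds (final up to 57.5 uM) added 1 h before LPS (250 ng/mL) and ATP (1.25 mM) stimulation; lower signal means less secretion.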
# * = called active by the depositor; ? = inconclusive; / = not tested or not shown; ! = repeats disagree; [ ] = dose if it differs, or a comment. In the library only some 19% were active in any assay of this set; here they are far more common. Unless noted, calls come from the whole dose curve; as a rule, active = well fitted curve in the direction sought with a large enough effect; inconclusive = small, poorly fitted or top-dose-only effect, or another doubt; inactive = no such curve, though single readings can be large; an effect the other way counts as inactive or inconclusive. Unless noted, % is set by controls: 0 for no effect and ±100 for the full control effect.
SMILES,TDP1 cell noCPT,TDP1 cell CPT,HT1080-NT tox,HT1080 IDH1KD tx,IL1B secr inh
O=C(c1ccccn1)N1CCN(c2cccc(C(F)(F)F)c2)CC1,-13%,-28%,1%,2%,-3
COc1ccccc1N1CCN(C(=O)Cn2c(=O)n3nc(-c4cccc(F)c4)nc3c3ccccc32)CC1,-13%,0%,/,/,/
Nc1nc2cc3c(cc2cc1C(=O)NCc1ccc(F)cc1)OCO3,4.1µM*,16µM*,?,?,22
CCO/C(C)=N/n1c2nc3ccccc3nc2c2c(=O)n(C3CCCC3)c(C)nc21,15µM*,18µM*,8%,11%,1
Cc1nc(N/N=C/c2cccc(F)c2)cc(N2CCOCC2)n1,?,?,-1%,-1%,-97*
COc1cc(C(CC(=O)NCc2ccccc2)N2Cc3ccccc3C2=O)cc(OC)c1OC (stereo not given),-29%,-21%,/,/,/
NNC(=O)c1sccc1OCc1cccc(C(F)(F)F)c1,?,21µM*,-6%,0%,-3
O=C(Nc1ccc2c(c1)OCO2)c1cc(C2CCCCN2C(=O)CCCc2ccccc2)on1 (stereo not given),?,?,-4%,-5%,-28
O=S(=O)(c1cccs1)N1CCN(c2ncccn2)CC1,-26%,-11%,12%,4%,10
CCOC(=O)c1c(NC(=O)C(=O)N/N=C/c2ccc(OCC)cc2)sc2c1CCCCC2,?,?,7%,15%,7
O=[N+]([O-])c1cccc(/C=N/n2c(C3CCCCC3)n[nH]c2=S)c1,16µM*,?,-1%,0%,5
Cc1ccc2nc(N(Cc3cccnc3)C(=O)c3ccco3)sc2c1,-4%,-6%,/,/,/
CC[C@@H]1[C@H]2CCCC(=O)N3CC[C@@H](C[C@@H]1OC(=O)Nc1ccccc1)[C@@H]23,11µM*,11µM*,10%,1%,-11
Cc1cccc(-c2nnc(NC(=O)c3ccco3)s2)c1,0%,-10%,6%,1%,10
CCOc1ccccc1N1CC(c2nc3ccccc3n2CCOc2ccccc2)CC1=O (stereo not given),-24%,-27%,/,/,/
CCNC(=S)N1CCN(c2nc(-c3cccc(OC)c3)cs2)CC1,15µM*,10µM*,-19%,?,5
Cc1ccc(C=NNc2nc3c([nH]2)c(=O)n(C)c(=O)n3C)cc1,?,?,-3%,17%,0
CCOC(=O)CCc1c(C)c2ccc(OCc3cc([N+](=O)[O-])ccc3OC)cc2oc1=O,23µM*,26µM*,10%,20%,-1
O=C(CC12CC3CC(CC(C3)C1)C2)NC(=S)Nc1ccc(CN2CCOCC2)cc1,?,?,-24%,?,-19
NC(COCc1ccccc1)c1csc(Nc2nncc3ccccc23)n1 (stereo not given),21µM*,?,?,?,?
OCCN1CCN(Cc2cc(Br)cc(Br)c2O)CC1,-24%,-15%,4%,-28%,0
COc1ccc(CC2(CO)CCN(Cc3cc4ccccc4o3)CC2)cc1,16µM*,16µM*,?,-23%,-80*
CCOC(=O)CC[C@H](NC(=O)Cn1cnc(C(=O)Nc2ccc(C)c(C)c2)n1)C(=O)OCC,-21%,?,-19%,-15%,-2
C=CC[C@@H](CC(=O)N(CCO)Cc1ccccc1)C(=O)N[C@H](COC(=O)[C@H](CC=C)CC(=O)OC(C)(C)C)Cc1c[nH]c2ccccc12,16µM*,23µM*,-27%,?,-59*
CCc1ccc([C@@H]2CC=C(C(=O)O)[C@H](c3ccccc3F)N2S(=O)(=O)c2ccc(C)cc2)cc1,1%,-12%,-13%,-11%,18
SMILES,TDP1 cell noCPT,TDP1 cell CPT,HT1080-NT tox,HT1080 IDH1KD tx,IL1B secr inh
CC1(C)C2CCC(CN)C1C2 (stereo not given),2%,14%,1%,0%,-3
COc1ccc(NS(=O)(=O)c2ccc3oc4ccccc4c3c2)cn1,?,23µM*,?,2%[9.24 µM],24
Cc1noc(/C=C/c2ccccc2F)c1S(=O)(=O)N1CCC(C(=O)Nc2ccc(C#N)cc2)CC1,8.2µM*,12µM*,/,/,/
Cc1cc(NC(=O)c2cc(-c3ccccn3)nc3ccccc23)no1,-21%,-7%,-4%,-1%[9.24 µM],5
CCN(CC)CCn1c(=N)n(CCOc2ccccc2Cl)c2ccccc21,4.1µM*,3.7µM*,/,/,/
COc1ccc(CCNC(=O)Cn2cc(S(=O)(=O)Cc3cccc(Cl)c3)c3ccccc32)cc1OC,18µM*,?,/,/,/
COc1cc(/C=N/Nc2ccc(F)cc2F)cc(OC)c1O,5.8µM*,2.3µM*,-17%,?,-89*
CNc1nc(C23CC4CC(CC(C4)C2)C3)cs1,?,?,-1%,-20%,53
Cc1nn(CC(=O)NCCc2ccccc2)c(=O)c2ccccc12,-3%,-3%,24%,17%,2
CCS(=O)(=O)c1ncc(N(Cc2cccc(F)c2)Cc2ccco2)c(C(=O)Nc2ccccc2Cl)n1,6.5µM*,?,/,/,/
c1ccc(CNCCCn2cnc3c(OCc4ccccc4)ncnc32)cc1,23µM*,29µM*,-2%,-11%,-12
O=S(=O)(c1ccccc1Br)N(Cc1ccccc1)CC(O)COCc1ccccc1 (stereo not given),?,23µM*,?,?,-61*
COC(=O)/C(C#N)=C1/SC=C(C)N1c1ccccc1,-12%,-7%,6%,13%,26
OC[C@H]1O[C@@H](n2cnc3c(NCc4ccccc4)ncnc32)[C@H](O)[C@@H]1O,1.9µM*,2.7µM*,/,/,/
C/C=C(/C)C(=O)O[C@@H]1[C@H](OC(C)=O)c2c(ccc3ccc(=O)oc23)OC1(C)C,16µM*,?,-2%,-7%,0
COC(=O)c1nn(-c2ccc(OC)cc2)c(=O)cc1NN,4%,1%,-2%,0%,44
CC1(Oc2ccc(-n3ccnc3)cc2)CCN(Cc2cccn2-c2nccs2)C1 (stereo not given),18µM*,29µM*,9%,8%,0
COc1ccc(-c2csc(NC(=O)CSc3nc(C)cs3)n2)cc1,?,-30%,14%,5%,34
COc1cc2c(cc1NC(=O)C(c1ccccc1)c1ccccc1)CCCC2,12µM*,?,0%,-3%,5
Cc1ccc(CNC(=O)c2ccc3c(=O)c(O)c(-c4ccc(C)cc4)[nH]c3c2)cc1,6.5µM*,4.1µM*,7%,10%,57
Cc1[nH]c2ccccc2c1CCN(Cc1cccnc1)C(=S)Nc1ccc(F)cc1,16µM*,16µM*,-1%,-8%,-21
O=C(O)C(CCc1ccccc1)(Cc1ccccc1)C(=O)O,0%,-22%,?,17%,9
